# The source made the active and inactive calls.
# Experiments:
# [1] = test system: Plasmodium falciparum Sir2 (PF13_0152, Sir2A); experiment: pfSir2 binders on small-molecule microarrays, primary screen, biochemical, small-molecule microarray, 635 nm fluorescence (AID 1098); conditions: small-molecule microarray binding, fluorescence 635 nm; higher = more signal;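 further: score merges spot fluorescence intensity with its signal-to-noise ratio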
# [2] = small-molecule microarray binders of probe aDKK1, primary screen, biochemical, biotinylated probe, 635/667 nm fluorescence (AID 1099); conditions: higher = more signal;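 further: score merges 667nm spot fluorescence with signal to noise across triplicate slides; reference of the scale not given here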
# [3] = small-molecule microarray binders of probe aCHRDL2, primary screen, biochemical, biotinylated probe, 635/667 nm fluorescence (AID 1100); conditions: higher = more signal
# [4] = splicing luciferase reporter signal modulators, primary screen, spliceosome inhibition project, cell-based, HEK293, splice +/- reporter (AID 1101); conditions: luminescence, 24 h, higher = more signal, called active from +8 up or from −8 down;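 further: HEK293 cells carrying a splicing-competent luciferase reporter gene; test concentration not given here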
# [5] = target: Fibroblast growth factor 10 (Homo sapiens) (UniProt O15520); experiment: FGF10 binders on small-molecule microarrays, primary screen, biochemical, small-molecule microarray, 635 nm fluorescence (AID 1102); conditions: FGF10 binding, fluorescence 635 nm, higher = more signal
# Chain of Fibroblast growth factor 10 (Homo sapiens) (O15520 whole entry, looked up): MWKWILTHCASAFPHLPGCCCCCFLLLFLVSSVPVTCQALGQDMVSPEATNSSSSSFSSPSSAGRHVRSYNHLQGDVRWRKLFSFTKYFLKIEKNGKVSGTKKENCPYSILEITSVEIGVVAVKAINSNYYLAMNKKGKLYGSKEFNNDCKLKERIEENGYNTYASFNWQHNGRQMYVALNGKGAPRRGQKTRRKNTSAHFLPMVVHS
# [6] = test system: glycogen synthase kinase-3 (GSK3A per assay name; protocol says GSK3B); experiment: GSK3 binders on small-molecule microarrays, primary screen, biochemical, small-molecule microarray, 635 nm fluorescence, GSK3A (AID 1103); conditions: small-molecule microarray binding, fluorescence 635 nm; higher = more signal; further: the record names both GSK3A and GSK3B
# [7] = target: Epidermal growth factor receptor (Homo sapiens) (UniProt P00533); experiment: EGFR binders on small-molecule microarrays, primary screen, biochemical, small-molecule microarray, 635 nm fluorescence (AID 1104); conditions: EGFR binding, higher = more signal;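 further: score merges 667 nm emission intensity with spot signal to noise over triplicate slides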
# Chain of Epidermal growth factor receptor (Homo sapiens) (P00533 whole entry, looked up): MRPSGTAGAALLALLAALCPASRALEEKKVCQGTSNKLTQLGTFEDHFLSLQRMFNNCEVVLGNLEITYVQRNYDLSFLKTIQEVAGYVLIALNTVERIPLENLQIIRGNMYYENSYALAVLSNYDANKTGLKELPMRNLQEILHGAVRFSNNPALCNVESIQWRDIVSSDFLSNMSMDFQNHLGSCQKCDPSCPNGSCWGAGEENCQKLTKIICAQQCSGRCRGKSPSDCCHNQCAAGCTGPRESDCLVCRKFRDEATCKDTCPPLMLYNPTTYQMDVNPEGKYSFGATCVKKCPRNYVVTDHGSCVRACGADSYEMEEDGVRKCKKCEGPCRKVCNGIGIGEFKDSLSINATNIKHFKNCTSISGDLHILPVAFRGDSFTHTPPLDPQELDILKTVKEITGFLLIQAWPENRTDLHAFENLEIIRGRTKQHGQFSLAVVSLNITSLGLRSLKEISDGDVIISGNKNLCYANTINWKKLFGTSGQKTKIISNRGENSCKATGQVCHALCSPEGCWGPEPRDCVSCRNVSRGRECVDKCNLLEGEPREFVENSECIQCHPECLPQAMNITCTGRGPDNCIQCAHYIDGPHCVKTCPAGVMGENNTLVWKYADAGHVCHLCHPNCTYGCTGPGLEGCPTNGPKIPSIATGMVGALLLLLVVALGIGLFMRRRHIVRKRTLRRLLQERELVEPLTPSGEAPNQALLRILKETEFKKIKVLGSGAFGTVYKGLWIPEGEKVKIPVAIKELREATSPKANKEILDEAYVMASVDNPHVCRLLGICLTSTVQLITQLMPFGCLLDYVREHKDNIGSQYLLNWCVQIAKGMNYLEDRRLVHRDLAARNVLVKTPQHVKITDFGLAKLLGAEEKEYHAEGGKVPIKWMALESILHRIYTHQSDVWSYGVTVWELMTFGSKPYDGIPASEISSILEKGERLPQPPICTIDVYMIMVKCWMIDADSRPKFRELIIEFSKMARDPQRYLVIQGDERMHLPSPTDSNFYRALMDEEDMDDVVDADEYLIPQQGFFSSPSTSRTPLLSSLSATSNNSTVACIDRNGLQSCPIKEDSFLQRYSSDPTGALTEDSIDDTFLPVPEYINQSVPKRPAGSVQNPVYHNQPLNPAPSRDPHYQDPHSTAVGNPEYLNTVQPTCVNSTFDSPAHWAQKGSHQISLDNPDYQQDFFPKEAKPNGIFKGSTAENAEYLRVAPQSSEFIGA
# [8] = target: Follistatin-related protein 3 (Homo sapiens) (UniProt O95633); experiment: FSTL3 binders on small-molecule microarrays, primary screen, biochemical, small-molecule microarray, 635 nm fluorescence (AID 1105); conditions: FSTL3 binding, higher = more signal;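 further: score merges emission near 667 nm and signal to noise per printed spot across three slides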
# Chain of Follistatin-related protein 3 (Homo sapiens) (O95633 whole entry, looked up): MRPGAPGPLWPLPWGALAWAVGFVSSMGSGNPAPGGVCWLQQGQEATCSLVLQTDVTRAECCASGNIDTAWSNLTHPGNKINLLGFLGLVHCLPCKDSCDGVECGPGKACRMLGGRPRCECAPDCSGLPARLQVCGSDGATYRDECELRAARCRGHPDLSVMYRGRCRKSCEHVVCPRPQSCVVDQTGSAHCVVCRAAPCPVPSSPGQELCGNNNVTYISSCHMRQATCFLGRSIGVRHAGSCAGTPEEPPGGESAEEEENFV
# [9] = target: Dickkopf-related protein 1 (Homo sapiens) (UniProt O94907); experiment: DKK1 binders on small-molecule microarrays, primary screen, biochemical, small-molecule microarray, 635 nm fluorescence scan (AID 1106); conditions: DKK1 binding, higher = more signal;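 further: score merges emission near 667 nm with signal to noise over three replicate slides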
# Chain of Dickkopf-related protein 1 (Homo sapiens) (O94907 whole entry, looked up): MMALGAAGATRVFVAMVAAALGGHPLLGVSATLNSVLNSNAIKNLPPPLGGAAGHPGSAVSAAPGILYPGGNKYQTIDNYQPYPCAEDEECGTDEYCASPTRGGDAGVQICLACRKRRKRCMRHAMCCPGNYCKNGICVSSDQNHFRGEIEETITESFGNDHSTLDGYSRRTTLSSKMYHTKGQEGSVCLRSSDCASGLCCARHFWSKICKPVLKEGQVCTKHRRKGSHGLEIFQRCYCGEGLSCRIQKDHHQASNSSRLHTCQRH
# [10] = test system: Inhibin beta A chain (activin A); experiment: INHBA (activin A) binders on microarrays, primary screen, biochemical, small-molecule microarray, 635 nm fluorescence scan (AID 1107); conditions: small-molecule microarray binding, higher = more signal;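 further: mouse activin A protein probed at 4.33 µg/mL on printed slides; score merges bound-protein fluorescence near 667 nm with spot signal-to-noise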
SMILES,composite z-score [1],composite z-score [2],composite z-score [3],z-score [4],composite z-score [5],composite z-score [6],composite z-score [7],composite z-score [8],composite z-score [9],composite z-score [10]
COC(=O)CC=C[C@@H](C)[C@@H](C=NOC(C)CN1CCCc2nc(C)c(C)cc21)NS(=O)(=O)c1ccc(C)cc1 (stereo not given in full),0.268,0.219,-0.296,0.218 (inactive),0.65,0.793,0.568,1.01,0.829,0.932
COC(=O)CC=C1c2ccccc2[C@H](OC)[C@H]1C,-0.0214,-0.314,-0.624,0.0124 (inactive),0.0785,-0.234,0.33,0.0242,0.485,1.05
CC(C)CON=C1C[C@@H](O)[C@@H](O)[C@@H]2[C@@H]3C(=O)N([C@@H](C)c4ccccc4)C(=O)[C@@H]3CC[C@@H]12,-0.201,0.083,0.767,0.226 (inactive),0.266,-0.0708,0.191,-0.279,-0.24,0.467
COCC#Cc1ccc([C@@H]2N[C@H](C(=O)O)CC[C@H]2C)cc1,-0.331,0.159,-0.0016,-1.63 (inactive),0.129,0.223,0.362,0.246,0.302,0.784
CC=CC1=C(CO)[C@H](O)[C@H]2O[C@H]2[C@@H]1O,0.134,-0.416,-1.13,0.666 (inactive),0.733,0.403,0.148,0.608,0.943,0.161
O=C1CCCC=C1C(O)c1ccc([N+](=O)[O-])cc1 (stereo not given),-0.805,-0.0341,-0.429,-0.337 (inactive),0.59,0.288,0.406,0.211,0.133,0.478
COc1ccc(-c2cnnc(CCCn3ccnc3-c3ccccc3)n2)cc1,0.442,0.0096,-0.592,-1.04 (inactive),0.7,0.7,0.929,1.37,1.02,0.327
O=C1[C@H]2[C@H]3[C@H](O)[C@H](O)CC(=NOC[C@@H](O)COCc4ccco4)[C@@H]3CC[C@H]2C(=O)N1C1CCCCC1,0.225,-0.401,-1.26,0.76 (inactive),-0.102,1.04,0.783,1.36,1.46,1.23
Cc1ccc(S(=O)(=O)N[C@@H]2COC(=O)CC=C[C@@H](C)[C@H](NS(=O)(=O)c3ccc(C)cc3)COC(=O)[C@H](C)NC(=O)CC=C[C@H]2C)cc1,-0.267,-0.472,-0.684,-0.294 (inactive),-0.0861,-0.0951,0.0994,0.129,0.123,1.27
CC(C)(C)N1C(=O)[C@H]2[C@H]3[C@H](O)[C@H](O)CC(=NOC[C@@H](O)COCc4ccco4)[C@@H]3CC[C@H]2C1=O,0.34,0.774,0.588,0.369 (inactive),0.249,-0.332,-0.144,-0.248,-0.272,0.426
COC(=O)[C@@H]1CC[C@H](C)[C@@H](c2ccc(Br)cc2)N1C[C@@H](O)CN=[N+]=[N-],0.0292,-0.0196,-0.304,-1.34 (inactive),0.189,0.078,0.532,0.0985,0.356,-0.28
CO[C@@H]1COC(=O)[C@@H]2CCCN2C(=O)[C@@H](C)COC(=O)CCC[C@H]1C,0.877,-0.331,-0.624,-1.27 (inactive),0.981,0.561,0.38,0.621,0.661,-0.751
CC(C)=NOC[C@@H](O)[C@H]1O[C@@H]2OC(C)(C)O[C@@H]2[C@H]1O,0.231,-0.0464,-0.364,0.211 (inactive),0.392,0.892,0.487,0.434,0.58,0.5
CC(C)(C)N1C(=O)[C@H]2[C@@H]3C(=CC[C@H]2C1=O)C(=O)[C@H]1O[C@H]1[C@H]3O,1.09,-0.366,-0.779,3.47 (inactive),0.0491,0.138,0.144,-0.162,0.512,0.555
COC(=O)[C@@H]1CC[C@H](C)[C@@H](c2ccc(Br)cc2)N1C(=O)C(F)(F)F,-0.324,-0.215,-0.174,-0.0429 (inactive),-0.329,-0.657,0.0496,-0.324,-0.144,0.237
CCN1C(=O)[C@H]2[C@@H]3C(=CC[C@H]2C1=O)C(=O)[C@H]1O[C@H]1[C@H]3O,0.641,-0.409,-0.722,17 (active),1.06,1.11,0.827,1.28,1.17,0.065
CC(=O)OC[C@H]1O[C@H](C#CCC2CCCCC2)C=C[C@@H]1OC(C)=O,1.26,-0.215,-0.595,-0.531 (inactive),1.04,0.719,0.362,0.674,0.668,-0.222
O=C1C2=CC[C@H]3C(=O)N(C4CCCCC4)C(=O)[C@H]3[C@H]2[C@H](O)[C@@H]2O[C@H]12,-0.541,-0.121,-0.588,15.3 (active),-0.246,-1.31,0.0862,-1.22,0.271,-0.185
